{"source": "the supplement of paper PMC8728848", "experiment_in_all_cases": "glycan array binding signal (z-score within array); higher = stronger binding", "key": {"[1]": {"test_system": "Neu5Gc(a2-3)Gal(b1-4)Glc", "settings": "glycan notation: IUPAC condensed, linker removed", "outline": "(§1)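 The binding signal is a Z-score computed within each array. Data were drawn from 3228 arrays in the Consortium for Functional Glycomics database, restricted to those with a known protein sequence. Scores were averaged over arrays of the same protein sequence at different concentrations or buffers, and over linkers, and negative values can be taken as non-binding.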"}, "[2]": {"test_system": "Neu5Gc(a2-8)Neu5Gc(a2-3)Gal(b1-4)GlcNAc", "settings": "glycan notation: IUPAC condensed, linker removed; mutation: R125K", "outline": "as §1"}, "[3]": {"test_system": "Neu5Gc(a2-3)Gal(b1-4)[Fuc(a1-3)]GlcNAc", "settings": "glycan notation: IUPAC condensed, linker removed", "outline": "as §1"}, "[4]": {"test_system": "Neu5Gc(a2-6)GalNAc", "settings": "glycan notation: IUPAC condensed, linker removed", "outline": "as §1"}, "[5]": {"test_system": "Neu5Gc(b2-6)Gal(b1-4)GlcNAc", "settings": "glycan notation: IUPAC condensed, linker removed", "outline": "as §1"}}, "note": "The full list was thinned out, with the strongest signals kept by preference."}
{"substance": "Siglec-8 (Homo sapiens), Q9NYZ4", "values": [{"measurement": "glycan array binding signal (z-score)", "setting": "[1]", "result": -0.088}, {"measurement": "glycan array binding signal (z-score)", "setting": "[2]", "result": -0.526}]}
{"substance": "SRLC (Mus musculus), Q8VIF6", "values": [{"measurement": "glycan array binding signal (z-score)", "setting": "[1]", "result": -0.188}]}
{"substance": "Aggrecan (Rattus norvegicus), NP_071526", "values": [{"measurement": "glycan array binding signal (z-score)", "setting": "[3]", "result": -0.152}]}
{"substance": "6RG (Lolium perenne)", "values": [{"measurement": "glycan array binding signal (z-score)", "setting": "[4]", "result": -0.128}]}
{"substance": "C3b (Homo sapiens), P01024", "values": [{"measurement": "glycan array binding signal (z-score)", "setting": "[4]", "result": -0.982}]}
{"substance": "PILRb (Mus musculus), Q2YSF2", "values": [{"measurement": "glycan array binding signal (z-score)", "setting": "[5]", "result": -0.093}]}
